From the supplement of paper PMC4954754 come the findings set out here.

The structures appear in SMILES notation. ± gives the uncertainty stated by the source.

This assay relates to HEK293T-Rex ERSE-FLuc. The experiment in a line: ERSE-FLuc reporter activation, triplicate confirmation, relative to 500 nM thapsigargin (% of thapsigargin); higher = stronger ATF6/ERSE reporter activation. The following applies: 6.8 µM; 18 h; screen: confirmation. As for the experimental part:
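HEK293T-Rex cells stably expressing the ERSE-firefly luciferase (BiP promoter, ATF6-preferring) or XBP1-splicing Renilla luciferase (IRE1/XBP1s) reporter, 1536-well plates, compound at 6.8 µM for 18 hr at 37 °C; luminescence read […] and expressed as % activation = 100*(compound - median DMSO)/(median 500 nM thapsigargin - median DMSO). Primary screen was single-pass; confirmation screen in triplicate (mean ± SD).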
The compound `Nc1ccc2nc(/C=C/c3ccco3)[nH]c2c1` showed an ERSE-FLuc reporter activation of 40.9 ± 9.5.
`NC(=O)c1c(NC(=O)COc2ccccc2)sc2c1CCC2` displayed an ERSE-FLuc reporter activation of 27.1 ± 3.2.
As to `COc1ccc(-c2cc(C(=O)Nc3cc(C)ccc3O)on2)cc1OC`, the ERSE-FLuc reporter activation worked out at 33.8 ± 1.9.
In the case of `CCCNc1ccnc(N2CCc3ccccc3C2)n1`, the ERSE-FLuc reporter activation turned out to be 25.7 ± 11.
As to `Cc1cc2nc(-c3ccc(SCC#N)nc3)[nH]c2cc1C`, the ERSE-FLuc reporter activation worked out at 26.8 ± 1.7.
The figure for `CC(C)c1ccc(NC(=O)/C=C/c2ccco2)cc1` is 26.6 ± 5.9; for `O=c1cc(-c2ccc(O)c(O)c2)oc2ccccc12` it is 42.2 ± 12; for `COc1ccc(C2=Nn3c(nnc3-c3ccc(OC)cc3)SC2)cc1` it is 30.7 ± 4.3.
As for `Oc1cccc(Nc2nc(-c3ccc(O)c(O)c3)cs2)c1`, the ERSE-FLuc reporter activation worked out at 26.1 ± 6.7.
The figure for `Cc1ccc(/C=N/NC(=O)c2cccc(Cl)c2)cc1` is 31.9 ± 1.9.
In turn, `Cc1cc(C)nc(/N=C(\N)Nc2ccc(OCc3ccc(Cl)cc3)cc2)n1` registered an ERSE-FLuc reporter activation of 59.7 ± 14.
In the case of `Cc1ccc(O)c(NC(=O)CCc2ccccc2)c1`, the ERSE-FLuc reporter activation was determined as 63.24 ± 0.61.
`COc1cccc(/C=N/NC(=O)c2ccc(NC(=O)c3ccc(C)cc3)cc2)c1O` returned an ERSE-FLuc reporter activation of 36.4 ± 11.
For `Cc1ccc(O)c(NC(=O)c2cc(C(C)C)on2)c1`, the ERSE-FLuc reporter activation was determined as 44.6 ± 1.3.
`CCOc1cccc(C(=O)Nc2ccc(Br)cn2)c1` showed an ERSE-FLuc reporter activation of 26 ± 3.3.
The compound `Cc1ccn2cc(-c3ccc(O)c(O)c3)nc2c1` gave an ERSE-FLuc reporter activation of 36.4 ± 12.
With `O=C(CC(=O)Nc1ccc2nc3n(c(=O)c2c1)CCCCC3)NCc1ccco1`, the ERSE-FLuc reporter activation is 28 ± 11.
With `COc1ccccc1-c1cc(C(=O)Nc2cc(C)ccc2O)no1`, the ERSE-FLuc reporter activation was 29.1 ± 4.
For `Nc1ccccc1NC(=O)c1ccc(C(F)(F)F)cc1`, the ERSE-FLuc reporter activation worked out at 27.2 ± 5.7.
`Cc1ccc(/C=C(\C#N)C(=O)Nc2cccc(Cl)c2)o1`: the ERSE-FLuc reporter activation turned out to be 26.2 ± 10.
In turn, `C=CCNC(=O)c1sc2nc3cc(C)c(C)cc3cc2c1N` came in with an ERSE-FLuc reporter activation of 30.2 ± 5.3.
The figure for `Cc1ccc(O)c(NC(=S)NC(=O)/C=C/c2ccco2)c1` is 27 ± 5.2; for `O=C(N/N=C/c1cccc(Cl)c1Cl)c1ccccc1O` it is 25.3 ± 1.4; for `O=C(N/N=C/c1ccc(O)c(O)c1)c1ccc(Br)cc1` it is 31.2 ± 2.8.
The same measure for `CCCCNNC(=O)c1ccc(Br)cc1`: 60.9 ± 6.
`COc1ccc(N(C(=O)c2ccccc2)S(=O)(=O)c2cc(OC)ccc2OC)cc1`: the ERSE-FLuc reporter activation stood at 103 ± 9.2.
`O=C(c1ccccc1)c1c(O)ccc2c(C(=O)c3ccccc3)c(O)ccc12` registered an ERSE-FLuc reporter activation of 39.3 ± 7.9.
As for `O=C(N/N=C\C(Cl)=C\c1ccccc1)c1n[nH]c2c1CCCC2`, the ERSE-FLuc reporter activation was found to be 33.3 ± 7.3.
For `Cc1ccc(O)c(NC(=O)CSc2n[nH]c(C)c2[N+](=O)[O-])c1`, the ERSE-FLuc reporter activation turned out to be 52.5 ± 14.
The figure for `N#Cc1c(NC(=O)c2cccc(F)c2)sc2c1CCC2` is 25.9 ± 3.9.
`COC(=O)c1ccc(C(=O)Nc2ccccc2N)cc1`: the ERSE-FLuc reporter activation turned out to be 32.9 ± 4.2.
As to `Cc1cnc(NC(=O)c2sc3nc4c(C)cccc4cc3c2N)s1`, the ERSE-FLuc reporter activation is 28.6 ± 7.1.
Turning to `CN(C)c1ccc(/C=N/NC(=O)c2cccc(Br)c2)cc1`, the ERSE-FLuc reporter activation worked out at 26.5 ± 2.7.
`N#Cc1c(NC(=O)/C=C/c2ccco2)sc2c1CCCC2` gave an ERSE-FLuc reporter activation of 29.4 ± 2.5.
In turn, `O=[N+]([O-])c1ccc2nc(/C=C/c3ccccc3)[nH]c2c1` gave an ERSE-FLuc reporter activation of 25.2 ± 1.7.
The compound `Cc1ccccc1NC(=O)c1sc2nc(N)c(C#N)c(-c3ccc(C(C)C)cc3)c2c1N` came in with an ERSE-FLuc reporter activation of 36.7 ± 3.3.
Compound `N#CC1=C(N)Oc2c(ccc3ccccc23)C1c1ccccc1` (stereo not given) returned an ERSE-FLuc reporter activation of 27.3 ± 3.3.
`COc1ccc(NC(=O)/C(Cl)=C\c2ccccc2)cc1`: the ERSE-FLuc reporter activation amounted to 28.6 ± 2.2.
Compound `CCc1ccc(NC(=O)/C=C/c2ccco2)cc1` yielded an ERSE-FLuc reporter activation of 29.1 ± 4.
Regarding `Nc1ccccc1NC(=O)c1ccc(Cl)cc1`, the ERSE-FLuc reporter activation was determined as 33.6 ± 4.6.
